In PubChem BioAssay (NCI) one finds growth data, which are given here for 8 compounds.

Compounds without any hit were thinned out: in the full panel of roughly 83,000, 20% have a hit.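 In brief: 96-well plates, 48 h treatment, single concentration, percent growth endpoint.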 Unmarked numbers belong to inactive results. The source made the active and inactive calls. Rule for the calls: active = growth percent below 10; inactive = the rest.

What all share (assay): NCI-60 one-dose screen, 48 h (100 = growth as untreated, 0 = no growth, -100 = all killed)
Common to all, as to conditions: 10 µM unless noted

Experiment [1] has as its system SK-MEL-2 melanoma.
Experiment [2] deals with EKVX NSCLC.
Experiment [3] has as its system SN12C renal.
In experiment [4] the test system is UO-31 renal.
Experiment [5] deals with TK-10 renal.
The test system of experiment [6] is ACHN renal.
The subject of experiment [7] is CAKI-1 renal.
Experiment [8] relates to A498 renal.
The test system of experiment [9] is CCRF-CEM leukemia.
For experiment [10], the system named is SR leukemia.
In experiment [11] the test system is RPMI-8226 leukemia.
Experiment [12] deals with OVCAR-8 ovarian.
The test system of experiment [13] is OVCAR-5 ovarian.
The test system of experiment [14] is OVCAR-4 ovarian.
The test system of experiment [15] is SK-OV-3 ovarian.
The test system of experiment [16] is IGROV1 ovarian.
Experiment [17] has as its system OVCAR-3 ovarian.
Experiment [18] concerns HS 578T breast.
Experiment [19] relates to NCI/ADR-RES ovarian.
In experiment [20] the test system is MOLT-4 leukemia.

Take `Oc1ccc(-c2nc3ccccc3s2)cc1CN(Cc1ccccn1)Cc1ccccn1`: the growth was 3.08% (active) in [1]; 5.39% (active) in experiment [2]; 20.3% in experiment [3]; -31.8% (active) in experiment [4]; 2.77% (active) in experiment [5]; 4.42% (active) in [6]. Also, the growth was -15.8% (active) in experiment [7]; 31.9% in [8]; 6.5% (active) in experiment [9]; 7.98% (active) in experiment [10]; 13.2% in experiment [11]; 9.43% (active) in [12]. Further, the growth was 40.9% in experiment [13]; 18% in [14]; 7% (active) in [15]; 15% in experiment [16]; 26.2% in experiment [17]; 41.6% in experiment [18]. For the same compound, the growth in experiment [19] was -37.2% (active).
`CNCCCn1c2c(c3ccc(Cl)cc3c1=O)C(=O)c1cc(OC)cnc1-2`: the growth in experiment [1] is 77.3%; in [2] it was 63.8%; in experiment [3] it was 39.7%; in experiment [4] it was 33.4%; in experiment [5], 54.2%; in experiment [6], 19.8%. The growth in experiment [7] is 35.3%; in [8], 20.5%; in experiment [9], -22.5% (active); in experiment [10], -33.5% (active); in experiment [11], -56.3% (active); in experiment [12], 40.8%. The growth was 91.9% in [13]; 58.8% in experiment [14]; 23.7% in [15]; 50.3% in experiment [16]; 49.3% in experiment [17]; 71.7% in experiment [18]. In addition, the growth in experiment [19] is 46.5%.
Take `N=C(N)c1ccc(NCCNc2ccc(C(=N)N)cc2)cc1`: the growth was 97.3% in experiment [1]; 102% in experiment [2]; 46% in experiment [3]; 87.2% in experiment [4]; 111% in experiment [5]; 85.5% in [6]. In addition, the growth in [7] was 74.3%; in experiment [8], 90.2%; in [9] it was -71.7% (active); in experiment [20] it was -52.9% (active); in experiment [11], 82.8%; in experiment [12] it was 92.4%. Also, the growth is 95.1% in [13]; 110% in [14]; 133% in [15]; 98.5% in experiment [16]; 110% in experiment [17]; 109% in experiment [18]. The growth in experiment [19] is 99%.
In the case of `C=C(COC(C)=O)[C@H]1CC/C(C)=C/CC/C(C)=C/CC[C@@]2(C)O[C@H]2C1`, the growth is 101% in experiment [1]; 106% in experiment [2]; 106% in experiment [3]; 99.9% in experiment [4]; 108% in experiment [5]; 99.8% in [6]. In addition, the growth in experiment [7] is 126%; in experiment [8], 119%; in experiment [9], 328%; in experiment [20] it was 110%; in experiment [11], 180%; in experiment [12], 103%. Also, the growth was 99.2% in experiment [13]; 115% in [14]; 125% in [15]; 103% in experiment [16]; 121% in [17]; 108% in experiment [18]. Further, the growth in experiment [19] was 102%.
As to `Cc1cc(O)ccc1Sc1ccccc1[N+](=O)[O-]`, the growth was 99.4% in [1]; 74.8% in experiment [2]; 92.3% in experiment [3]; 52.7% in experiment [4]; 90.6% in experiment [5]; 87.4% in experiment [6]. The growth in experiment [7] was 89.8%; in experiment [8] it was 87.6%; in [9], 93.5%; in [20], 115%; in experiment [11] it was 82.5%; in experiment [12] it was 97.1%. The growth in experiment [13] is 99.6%; in experiment [14] it was 90%; in experiment [15], 101%; in experiment [16], 90.6%; in experiment [17] it was 96.1%; in experiment [18] it was 80%. The growth in [19] is 83%.
For `O=C(N/N=C/c1ccc([N+](=O)[O-])o1)c1ccc(O)cc1`, the growth in [1] was 24.1%; in experiment [2], 71.2%; in [3], 29.4%; in experiment [4] it was 84.7%; in experiment [5], 125%; in experiment [6], 66.5%. In addition, the growth in [7] is 88.3%; in experiment [8], 112%; in experiment [9] it was 34.6%; in experiment [20], 48.4%; in experiment [11], 39.8%; in [12], 17.6%. In addition, the growth in [13] is 78.7%; in experiment [14], 42%; in [15] it was 63.8%; in experiment [16] it was 30.5%; in [17] it was 23.4%; in [19], 36.6%.
For the compound `CCN(CC)CCCC(C)Nc1c(-c2ccccc2)cnc2cc(Cl)ccc12` (stereo unspecified), the growth was 35.1% in experiment [1]; 83.4% in [2]; 74.1% in experiment [3]; 50.3% in experiment [4]; 59.8% in experiment [5]; 93% in [6]. In addition, the growth in experiment [7] is 85.8%; in experiment [8] it was 60%; in [9], 62.1%; in experiment [10], 7.58% (active); in [11], 27.4%; in experiment [12], 71.3%. Further, the growth in [13] was 83.4%; in [14], 83%; in experiment [15], 89.7%; in experiment [16], 36.5%; in [17] it was 82.4%; in [18], 70.3%. Moreover, the growth in [19] was 79.6%.
Take `CCC(=O)OCc1ccc(OC)cc1`: the growth is 112% in [1]; 107% in [2]; 91% in [3]; 82% in experiment [4]; 107% in experiment [5]; 103% in experiment [6]. Also, the growth in experiment [7] is 96.6%; in [8], 144%; in experiment [9] it was 99.4%; in experiment [20] it was 95.3%; in [11], 107%; in experiment [12], 102%. Moreover, the growth in experiment [13] is 95%; in [14], 107%; in experiment [15] it was 108%; in experiment [16], 102%; in [17], 110%; in experiment [18] it was 135%. Besides, the growth in experiment [19] is 99.4%.
